This is a sample that favours compounds with a hit; in the whole collection about 19% have one here.
IL-1B inflam inh = qHTS for Inhibitors of Inflammasome Signaling: IL-1-beta AlphaLISA Primary Screen; THP-1 LPS/ATP IL-1B secretion, AlphaLISA, 16 h; stronger effect = lower value; actives 4.7% (n = 360,000); activity change, % at 57.5 µM; AID 743279, 2014; in the data active = activity change below about -50%; inconclusive = mostly about -30% to -49%
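THP-1 cells pretreated 1 hr with compounds (up to 57.5 uM final), then stimulated with LPS (250 ng/mL final) plus ATP (1.25 mM final); secreted IL-1B measured by AlphaLISA after 16 hr, decreased signal indicating inhibition.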
HT1080 IDH1KD tx = qHTS for induction of synthetic lethality in tumor cells producing 2HG: qHTS for the HT-1080-IDH1KD cell line. Potency, µM (highest dose often 46.1 µM), for the others: at the highest dose activity, negative = toxicity, actives largely listed as cytotoxic. actives 2% (n = 360,000). HT-1080 IDH1 knockdown viability, ATP luminescence, 48 h;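 note: potency is the fitted concentration of half-maximal effect; 0% = DMSO wells and -100% = cell-free medium wells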
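IDH1KD HT-1080 cells, 750/well, RPMI + 5% FBS; compound pinned after 2 h settling; 48 h, 37 °C; CellTiter-Glo luminescence; % activity normalised to DMSO and no-cell wells; curves fitted, classed by r2 and efficacy.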
DT40 TDP1 CPT = qHTS for Inhibitors of human tyrosyl-DNA phosphodiesterase 1 (TDP1): qHTS in cells in presence of CPT | chicken DT40 Tdp1-/-;hTDP1 cells + 20 nM CPT, ATP luminescence, 48 h | Potency, µM (top dose mostly 46.2 µM), without a hit: at the highest dose activity change, negative = growth inhibition, most hits filed as inhibitors | actives 12% (n = 420,000); note: potency is the fitted concentration of half-maximal effect; nearly all actives have a fitted effect of over 55% in size
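Cell growth measured by CellTiter-Glo luminescence after a minimum 48 h, 37 C compound exposure with 20 nM CPT in Tdp1-knockout DT40 cells stably expressing hTDP1, seeded 400/well; qHTS titration format.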
TDP1 cell noCPT = qHTS for Inhibitors of human tyrosyl-DNA phosphodiesterase 1 (TDP1): qHTS in cells in absence of CPT; DT40 Tdp1-/- hTDP1 cells, no CPT, ATP luminescence, 48 h; Potency, µM (highest dose often 46.2 µM), for the others: at the top dose activity change, negative = growth inhibition, usual class: inhibitors; actives 15% (n = 420,000); note: potency is the fitted concentration of half-maximal effect; nearly all actives have a fitted effect of over 55% in size
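Growth kinetics read by CellTiter-Glo luminescence after ≥48 hr at 37 °C. Cells: DT40 Tdp1-/- stably carrying human TDP1, 400 per well, compound exposure in the absence of CPT (DMSO vehicle).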
ELG1 DNA repair = qHTS screen for small molecules that inhibit ELG1-dependent DNA repair in human embryonic kidney (HEK293T) cells expressing luciferase-tagged ELG1. HEK293T ELG1-luciferase reporter, luminescence, 16 h; DNA damage induced by 5-fluorouridine. Potency, µM (titrated, usually from 46.1 µM), for inactives: at the top dose activity change, negative = inhibition, hits mostly inhibitors. actives 2.3% (n = 330,000); note: potency is the fitted concentration of half-maximal effect; nearly all actives have a fitted effect of over 55% in size
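Cells (2,000 per well) received 5-fluorouridine plus test compound or DMSO and were incubated 16 hr at 37 °C, 5% CO2. Luciferase activity was read by luminescence 30 min after ONE-Glo addition; signal suppression marked inhibition of damage-induced ELG1 function.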
HT1080NT lethal = qHTS for induction of synthetic lethality in tumor cells producing 2HG: qHTS for the HT-1080-NT fibrosarcoma cell line | Potency, µM (series often up to 46.1 µM), inactives show at the top dose activity, negative = less viability, usual class: cytotoxic | HT-1080-NT fibrosarcoma viability, CellTiter-Glo ATP luminescence, 48 h | actives 1.6% (n = 360,000);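 note: NT is the 2HG producing partner of a matched IDH1 knockdown line; potency is the fitted concentration of half-maximal effect; 0% = DMSO-treated cells and -100% = media-only wells without cells; nearly all actives have a fitted effect of over 55% in size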
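Luminescent CellTiter-Glo readout after 48 hours of compound exposure at 37 degrees C defined viability of HT-1080-NT cells. Activity was normalized to DMSO wells and cell-free media wells; concentration-response curves were fitted and assigned curve classes.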
Numbers without * were called inactive; i = inactive; ? = inconclusive; . = no result given. Unless noted, calls come from the whole dose curve; as a rule, active = well fitted curve in the direction sought with a large enough effect; inconclusive = small, poorly fitted or top-dose-only effect, or another doubt; inactive = no such curve, though single readings can be large; an effect the other way counts as inactive or inconclusive. Unless noted, % is set by controls: 0 for no effect and ±100 for the full control effect.

SMILES	IL-1B inflam inh	HT1080 IDH1KD tx	DT40 TDP1 CPT	TDP1 cell noCPT	ELG1 DNA repair	HT1080NT lethal
O=C(Nc1ccccc1OCc1cc(=O)n2ccccc2n1)c1ccccc1F	.	.	?	-29%	.	.
CCOC(=O)C1(Cc2cccc(OC)c2)CCN(C/C=C/c2ccccc2)CC1	-92*	-28%	16µM*	18µM*	?	-13%
CN(C)C(=S)Nc1cccc(F)c1	10	3%	5%	-15%	2%	-4%
O=C1C2=C(c3ccccc31)[N+](=O)[C@@H]1CCCC[C@@H]1N2[O-]	20	-26%	?	?	?	6%
O=C(Nc1ccc2c(c1)OCO2)c1cccc(F)c1	-23	2%	-9%	-14%	.	6%
CCN(CC)C(=O)Cn1cnc2sc(C(=O)Nc3cc(OC)c(OC)c(OC)c3)c(C)c2c1=O	8	-2%	?	12µM*	-4%	-2%
COc1cc2c(c(OC)c1OC)-c1ccc(SC)c(=O)cc1C(NC(=O)c1ccccc1)CC2 (stereo unspecified)	?	?	0.015µM*	0.016µM*	.	?
COc1ccc(CC(=O)NNC(=O)c2cccs2)cc1	-3	-17%	15%	7%	?	-1%
CCC(=O)Nc1nc(CC(=O)Nc2ccccc2)cs1	16	-2%	-13%	-22%	-4%	1%
COc1ccc(CCNC(=O)CCC(=O)N2CC(C)Oc3ccccc32)cc1OC (stereo unspecified)	-26	-2%	-21%	?	9%	1%
O=C(Nc1cc(Sc2ccccn2)cc([N+](=O)[O-])c1)c1cccc(Cl)c1	?	?	?	?	6.5µM*	?
CC(C)C[C@H](NC(=O)OC(C)(C)C)C(=O)N[C@@H](CO)[C@H](O)[C@@H]1C[C@@H]1C(=O)NC1CC1	10	12%	1%	-16%	7%	9%
Cc1nn(C)c(C(=O)Sc2cccc(Cl)c2)c1[N+](=O)[O-]	-11	-18%	4.6µM*	2.9µM*	3%	-9%
CC(=O)N1CCN(Cc2nc3cc(NC(=O)c4cccc(Br)c4)ccc3n2C)CC1	-13	?	-25%	?	8.2µM*	?
COc1ccc(C)cc1NC(=O)CSc1ccc(-c2ccco2)nn1	i	-1%	?	?	-11%	0%
CC[C@@H]1C/C=C\Cc2ccccc2[C@@H](C(=O)C[C@H](O)CC(C)=O)OC1=O	5	4%	15%	-4%	6%	4%
COc1ccc2c(CN3CCN(Cc4ccccc4)CC3)cc(=O)oc2c1	-5	-16%	?	23µM*	.	2%
C[C@@H]1O[C@H](CCc2cccc(Cl)c2)CC2=C1C(=O)OC(C)(C)O2	7	-15%	1.6µM*	2.9µM*	.	-10%
CNC(=S)NCCC(c1ccccc1)c1ccccc1	4	-17%	-23%	-34%	?	-1%
Cc1ccc(NC(=O)CSCC(=O)Nc2ccccc2N2CCCC2)cc1	11	-10%	-29%	?	?	-14%
CC(=O)N1CCN(c2ccccc2NC(=O)Cc2ccc(Cl)cc2)CC1	-11	-13%	-27%	?	?	-15%
COc1ccc(S(=O)(=O)NCCc2nnc3ccc(SCC(=O)Nc4ccc(C(F)(F)F)cc4)nn23)cc1	.	.	?	23µM*	.	.
Cc1nc(SCC(=O)Nc2ccccc2Cl)c2c(C)c(C)sc2n1	2	-17%	?	?	?	-7%
CCc1nn(CC(=O)NCCCN(C)Cc2ccccc2)c(=O)c2cc3sc(C)cc3n12	?	?	?	-62%	18%	?
O=C1C=C(c2cccc(Br)c2)C[C@@H](c2ccc3c(c2)OCO3)C1	-4	-7%	?	23µM*	?	1%
SMILES	IL-1B inflam inh	HT1080 IDH1KD tx	DT40 TDP1 CPT	TDP1 cell noCPT	ELG1 DNA repair	HT1080NT lethal
COc1cc(C(=O)OCC(=O)NC2CCCCC2)cc2c1OCCO2	6	7%	-8%	-6%	-5%	11%
N#CC1=C(N)C(C#N)(C#N)C(c2cccnc2)C2CCCC=C12 (stereo unspecified)	.	.	.	.	7.3µM*	.
CN1C(=O)C(=O)/C(=C(/O)c2ccccc2)C1c1ccc([N+](=O)[O-])cc1 (stereo unspecified)	0	14%	-11%	14%	5%	8%
Cc1cc(O)c(C(C)C)cc1N=Cc1ccc(N(C)C)cc1	-8	2%	2.9µM*	5.2µM*	.	5%
Cc1cc(C)c(NC(=O)CSc2n[nH]c(-c3ccccc3Cl)n2)c(C)c1	.	.	?	6.5µM*	.	.
CCNc1ncc2nc(-c3ccc(Cl)cc3)c(=O)n(Cc3cccc(OC)c3)c2n1	.	.	-29%	-17%	.	.
CC1CCN(CC(=O)N2CCN(c3ccccc3)CC2)CC1	5	13%	0%	0%	-4%	5%
CC(Sc1nc2sc3c(c2c(=O)n1-c1ccccc1)CCCC3)C(=O)O (stereo unspecified)	0	5%	-18%	9%	6%	2%
CNc1nc(Oc2ccc3sc(C)nc3c2)c2sccc2n1	21	?	21µM*	21µM*	.	-15%
